# Source: PubChem BioAssay (Tox21)
# Unmarked numbers belong to inactive results. Inconclusive results are not listed. A call without a number means that no potency is given here. Calls of active or inactive are those of the source. Calls follow the shape of the dose curve; as a rule, active = well fitted curve in the direction sought with a large enough effect in the repeat runs; inconclusive = weak or mixed curves; inactive = no such curve, though single readings can be large; an effect the other way counts as inactive or inconclusive. Where a SMILES comes first, the peptide text is derived from it. [ ]: non-standard residue; d: D form. pGlu = O=C1CC[C@@H](C(=O)O)N1
# Experiments:
# [1] = A CellTox Green Cytotoxicity Assay to monitor cytotoxicity in HEK293 cells - 32 hour (AID 1224881); also: nearly all actives have a fitted effect of over 40% in size
# In short: (§1)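 Dead-cell fluorescence measured kinetically: asymmetric cyanine dye, HEK293, 600 cells/well, 5 h settle, 23 nL cpd/DMSO, 37 C, reads 0–40 h every 8 h.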
# [2] = A CellTox Green Cytotoxicity Assay to monitor cytotoxicity in HepG2 cells - 0 hour (AID 1224882); also: nearly all actives have a fitted effect of over 35% in size
# In short: (§2)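 First, HepG2 cells (600/well) mixed with reagent were plated; second, after 5 h at 37 C they received compounds via pintool; third, fluorescence was measured at 0 h through 40 h at 8 h intervals.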
# [3] = A CellTox Green Cytotoxicity Assay to monitor cytotoxicity in HepG2 cells - 32 hour (AID 1224883); also: nearly all actives have a fitted effect of over 50% in size
# In short: as §2
# [4] = A CellTox Green Cytotoxicity Assay to monitor cytotoxicity in HEK293 cells - 8 hour (AID 1224884); also: nearly all actives have a fitted effect of over 35% in size
# In short: as §1
# [5] = qHTS RealTime-Glo MT Cell Viability Assay in HepG2 cells - 16 hour (AID 1224885); also: nearly all actives have a fitted effect of over 50% in size
# In short: (§3)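 Viability was tracked continuously by NanoLuc luminescence from prosubstrate reduced by living HepG2 cells, at successive time points over 40 h of compound exposure. Cells with reagent were preincubated 5 h at 37 °C before compound addition.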
# [6] = qHTS RealTime-Glo MT Cell Viability Assay in HEK293 cells - 24 hour (AID 1224886); also: top concentration of the series differs between compounds; nearly all actives have a fitted effect of over 50% in size
# In short: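 Viability tracked continuously by luminescence as live cells reduce a prosubstrate for NanoLuc; HEK293 cells preincubated 5 h, compound-treated at 37 C, and read at 0, 8, 16, 24, 32 and 40 h.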
# [7] = qHTS RealTime-Glo MT Cell Viability Assay in HEK293 cells - 8 hour (AID 1224887); also: top concentration of the series differs between compounds; nearly all actives have a fitted effect of over 50% in size
# In short: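 600 HEK293 cells per well, dispensed already mixed with RealTime-Glo MT reagents. Compound dosing came 5 h later. The same wells were read for luminescence at 0, 8, 16, 24, 32 and 40 h of exposure at 37 C.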
# [8] = A CellTox Green Cytotoxicity Assay to monitor cytotoxicity in HEK293 cells - 16 hour (AID 1224888); also: nearly all actives have a fitted effect of over 35% in size
# In short: as §1
# [9] = qHTS RealTime-Glo MT Cell Viability Assay in HepG2 cells - 0 hour (AID 1224889); also: nearly all actives have a fitted effect of over 50% in size; also: potency is read from the fitted curve at half-maximal effect
# In short: as §3
# [10] = A CellTox Green Cytotoxicity Assay to monitor cytotoxicity in HepG2 cells - 8 hour (AID 1224890); also: nearly all actives have a fitted effect of over 45% in size
# In short: as §2
compound,measurement,setting,value
CC12CCC(C(=O)C1=O)C2(C)C (stereo not drawn),outcome,[1],inactive
same,Potency,[2],inactive
same,Potency,[3],inactive
same,outcome,[4],inactive
same,outcome,[5],inactive
same,Potency,[6],inactive
same,Potency,[7],inactive
same,outcome,[8],inactive
same,Potency,[9],inactive
same,outcome,[10],inactive
CNCC(O)c1ccc(O)c(O)c1 (stereo not drawn),outcome,[1],inactive
same,Potency,[2],inactive
same,Potency,[3],inactive
same,outcome,[4],inactive
same,outcome,[5],inactive
same,Potency,[6],inactive
same,Potency,[7],inactive
same,outcome,[8],inactive
same,Potency,[9],inactive
same,outcome,[10],inactive
COc1ccnc(CS(=O)c2nc3cc(OC(F)F)ccc3[nH]2)c1OC (stereo not drawn),outcome,[1],inactive
same,Potency,[2],inactive
same,Potency,[3],inactive
same,outcome,[4],inactive
same,outcome,[5],inactive
same,Potency,[6],inactive
same,Potency,[7],inactive
same,outcome,[8],inactive
same,Potency,[9],inactive
same,outcome,[10],inactive
CCCCCC(=O)OCCc1ccccc1,outcome,[1],inactive
same,Potency,[2],inactive
same,Potency,[3],inactive
same,outcome,[4],inactive
same,outcome,[5],inactive
same,Potency,[6],inactive
same,Potency,[7],inactive
same,outcome,[8],inactive
same,Potency,[9],inactive
same,outcome,[10],inactive
COc1cc(C)nc(-n2nc(C)cc2OC)n1,outcome,[1],inactive
same,Potency,[2],inactive
same,Potency,[3],inactive
same,outcome,[4],inactive
same,outcome,[5],inactive
same,Potency,[6],inactive
same,Potency,[7],inactive
same,outcome,[8],inactive
same,Potency,[9],inactive
same,outcome,[10],inactive
CC1=NN(c2cccc(S(=O)(=O)O)c2)C(=O)C1,outcome,[1],inactive
same,Potency,[2],inactive
same,Potency,[3],inactive
same,outcome,[4],inactive
same,outcome,[5],inactive
same,Potency,[6],inactive
same,Potency,[7],inactive
same,outcome,[8],inactive
same,outcome,[10],inactive
NC(N)=NCCN1CCCCCCC1,cytotoxicity increase,[1],2.16% [at 0.29 µM]
same,cytotoxicity,[2],-10% [at 0.29 µM]
same,cytotoxicity increase,[3],-12.8% [at 0.29 µM]
same,cytotoxicity increase,[4],0.959% [at 0.29 µM]
same,"activity change, negative = cytotoxic",[5],1.58% [at 0.29 µM]
same,"activity change, negative = cytotoxicity",[6],-3.39% [at 0.29 µM]
same,"activity change, negative = cytotoxicity",[7],-0.479% [at 0.29 µM]
same,activity change,[8],1.24% [at 0.29 µM]
same,"activity change, negative = cytotoxicity",[9],0.442% [at 0.29 µM]
same,cytotoxicity increase,[10],-11.3% [at 0.29 µM]
CCOc1ccccc1OCC,outcome,[1],inactive
same,Potency,[2],inactive
same,Potency,[3],inactive
same,outcome,[4],inactive
same,outcome,[5],inactive
same,Potency,[6],inactive
same,Potency,[7],inactive
same,outcome,[8],inactive
same,Potency,[9],inactive
same,outcome,[10],inactive
CCC(=O)OCc1ccccc1,outcome,[1],inactive
same,Potency,[2],inactive
same,Potency,[3],inactive
same,outcome,[4],inactive
same,outcome,[5],inactive
same,Potency,[6],inactive
same,Potency,[7],inactive
same,outcome,[8],inactive
same,outcome,[10],inactive
CCOc1ccc2nc(S(N)(=O)=O)sc2c1,outcome,[1],inactive
same,Potency,[2],inactive
same,Potency,[3],inactive
same,outcome,[4],inactive
same,outcome,[5],inactive
same,Potency,[6],inactive
same,Potency,[7],inactive
same,outcome,[8],inactive
same,Potency,[9],inactive
same,outcome,[10],inactive
CC(C)(C)C(=O)Oc1ccc(S(=O)(=O)Nc2ccccc2C(=O)NCC(=O)O)cc1,outcome,[1],inactive
same,Potency,[2],inactive
same,Potency,[3],inactive
same,outcome,[4],inactive
same,outcome,[5],inactive
same,Potency,[7],inactive
same,outcome,[8],inactive
same,Potency,[9],inactive
same,outcome,[10],inactive
Nc1ccn([C@@H]2O[C@H](CO)[C@@H](O)C2O)c(=O)n1 (stereo partly drawn),outcome,[1],inactive
same,Potency,[2],inactive
same,Potency,[3],inactive
same,outcome,[4],inactive
same,outcome,[5],inactive
same,Potency,[6],inactive
same,Potency,[7],inactive
same,outcome,[8],inactive
same,outcome,[10],inactive
N[C@H](C(=O)O)[C@@H](O)c1ccc(O)c(O)c1,outcome,[1],inactive
same,Potency,[2],inactive
same,Potency,[3],inactive
same,outcome,[4],inactive
same,outcome,[5],inactive
same,Potency,[7],inactive
same,outcome,[8],inactive
same,Potency,[9],inactive
same,outcome,[10],inactive
CCNC(=O)[C@@H]1CCCN1C(=O)[C@H](CCCN=C(N)N)NC(=O)[C@H](CC(C)C)NC(=O)CNC(=O)[C@H](Cc1ccc(O)cc1)NC(=O)[C@H](CO)NC(=O)[C@H](Cc1c[nH]c2ccccc12)NC(=O)[C@H](Cc1cnc[nH]1)NC(=O)[C@@H]1CCC(=O)N1 ([pGlu]HWSYGLRP-NHEt),outcome,[1],inactive
same,Potency,[2],inactive
same,Potency,[3],inactive
same,outcome,[4],inactive
same,outcome,[5],inactive
same,outcome,[8],inactive
same,Potency,[9],inactive
same,outcome,[10],inactive
O=C(CO)[C@@H](O)[C@H](O)[C@H](O)CO,outcome,[1],inactive
same,Potency,[2],inactive
same,Potency,[3],inactive
same,outcome,[4],inactive
same,outcome,[5],inactive
same,Potency,[7],inactive
same,outcome,[8],inactive
same,outcome,[10],inactive
CCCC(=O)O[C@]1(C(=O)CC)CC[C@H]2[C@@H]3CCC4=CC(=O)CC[C@]4(C)[C@H]3[C@@H](O)C[C@@]21C,outcome,[1],inactive
same,Potency,[2],inactive
same,Potency,[3],inactive
same,outcome,[4],inactive
same,outcome,[5],inactive
same,Potency,[7],inactive
same,outcome,[8],inactive
same,Potency,[9],1.69 µM (active)
same,outcome,[10],inactive
NO,outcome,[1],inactive
same,Potency,[2],inactive
same,Potency,[3],inactive
same,outcome,[4],inactive
same,outcome,[5],inactive
same,Potency,[7],inactive
same,outcome,[8],inactive
same,Potency,[9],inactive
same,outcome,[10],inactive
NCCCC[C@H](N[C@@H](CCc1ccccc1)C(=O)O)C(=O)N1CCC[C@H]1C(=O)O,outcome,[1],inactive
same,Potency,[2],inactive
same,Potency,[3],inactive
same,outcome,[4],inactive
same,outcome,[5],inactive
same,Potency,[7],inactive
same,outcome,[8],inactive
same,Potency,[9],inactive
same,outcome,[10],inactive
CC(C)CCCO,outcome,[1],inactive
same,Potency,[2],inactive
same,Potency,[3],inactive
same,outcome,[4],inactive
same,outcome,[5],inactive
same,Potency,[7],inactive
same,outcome,[8],inactive
same,Potency,[9],inactive
same,outcome,[10],inactive
Cc1nc2ccc(CN(C)c3ccc(C(=O)N[C@@H](CCC(=O)O)C(=O)O)s3)cc2c(=O)[nH]1,outcome,[1],inactive
same,Potency,[2],inactive
same,Potency,[3],inactive
same,outcome,[4],inactive
same,outcome,[5],inactive
same,Potency,[6],inactive
same,Potency,[7],inactive
same,outcome,[10],inactive
CC[N+](CC)(CC)CCOc1cccc(OCC[N+](CC)(CC)CC)c1OCC[N+](CC)(CC)CC,outcome,[1],inactive
same,Potency,[2],inactive
same,Potency,[3],inactive
same,outcome,[4],inactive
same,outcome,[5],inactive
same,Potency,[7],inactive
same,outcome,[8],inactive
same,Potency,[9],inactive
same,outcome,[10],inactive
NC(=O)N1c2ccccc2CC(=O)c2ccccc21,outcome,[1],inactive
same,Potency,[2],inactive
same,Potency,[3],inactive
same,outcome,[4],inactive
same,outcome,[5],inactive
same,Potency,[6],inactive
same,outcome,[8],inactive
same,outcome,[10],inactive
CC(=O)c1cnccn1,outcome,[1],inactive
same,Potency,[2],inactive
same,Potency,[3],inactive
same,outcome,[4],inactive
same,outcome,[5],inactive
same,Potency,[6],inactive
same,Potency,[9],inactive
CCCCOC(=O)CCC(C)=O,outcome,[1],inactive
same,Potency,[2],inactive
same,Potency,[3],inactive
same,outcome,[4],inactive
same,outcome,[5],inactive
same,Potency,[7],inactive
same,outcome,[8],inactive
same,Potency,[9],inactive
same,outcome,[10],inactive
